{"source": "the antibiotic and cytotoxicity screens of Wong et al. (2023)", "note": "The campaign covered roughly 39,000 compounds. About 500 (1.3%) were called active. The list comes from a sample in which actives are over-represented; it also holds similar structures and randomly drawn compounds."}
{"system": "S. aureus RN4220", "assay": "growth inhibition call (relative growth <= 0.2)", "conditions": "50 µM"}
{"smiles": "COc1ccc(S(=O)(=O)N(C)C[C@@H]2Oc3c(NC(=O)NC(C)C)cccc3C(=O)N([C@@H](C)CO)C[C@@H]2C)cc1", "growth inhibition call": "inactive"}
{"smiles": "CCNC(=O)[C@@H]1[C@@H](CO)[C@@H]2Cn3c(ccc(-c4ccc(OC)cc4)c3=O)[C@H]1N2S(C)(=O)=O", "growth inhibition call": "inactive"}
{"smiles": "Cc1ccc(S(=O)(=O)Nc2ccc3c(c2)C(=O)N([C@H](C)CO)C[C@@H](C)[C@@H](CN(C)Cc2ccc4c(c2)OCO4)OCCCC[C@@H](C)O3)cc1", "growth inhibition call": "inactive"}
{"smiles": "O=C(N[C@@H](c1ccccc1)c1ccc2ccccc2n1)C1CCN(Cc2ccc(Oc3ccccc3)cc2)CC1", "growth inhibition call": "inactive"}
{"smiles": "C[C@@H](Oc1ccccc1Cl)c1nc2ccc(Cl)cc2[nH]1", "growth inhibition call": "active"}
{"smiles": "c1ccc2c(-c3ccncc3)c[nH]c2c1", "growth inhibition call": "inactive"}
{"smiles": "C=CCc1ccc(O)c(OC)c1", "growth inhibition call": "active"}
{"smiles": "C[C@H]1CCCCO[C@@H](CN(C)C(=O)Nc2ccc(C(F)(F)F)cc2)[C@@H](C)CN([C@@H](C)CO)C(=O)c2cc(NC(=O)NC3CCCCC3)ccc2O1", "growth inhibition call": "inactive"}
{"smiles": "O=C(N[C@@H](c1cccnc1)c1ccc2c(c1)OCO2)C1CCN(CCOc2ccc(Cl)cc2Cl)CC1", "growth inhibition call": "active"}
{"smiles": "O=C(O)c1ccc2ccccc2c1", "growth inhibition call": "inactive"}
{"smiles": "C[C@@H]1CN([C@H](C)CO)C(=O)CCCn2nncc2CO[C@H]1CN(C)C(=O)Nc1ccnc(N2CCOCC2)c1", "growth inhibition call": "inactive"}
{"smiles": "OC1OC(c2ccc(Cl)c(Cc3ccc(OC4CCOC4)cc3)c2)C(O)C(O)C1O", "note": "(centres undefined)", "growth inhibition call": "inactive"}
{"smiles": "CC(=O)O[C@H]1C[C@@]2(C)[C@@H](C[C@@H](O)[C@@H]3[C@@]4(C)CC[C@@H](O)[C@@H](C)[C@@H]4CC[C@@]32C)/C1=C(/CCC=C(C)C)C(=O)O", "growth inhibition call": "active"}
{"smiles": "C[C@H](CO)N1C[C@H](C)[C@H](CN(C)C(=O)CCC(F)(F)F)OCCCC[C@H](C)Oc2ccc(NC(=O)Nc3ccccc3)cc2C1=O", "growth inhibition call": "inactive"}
{"smiles": "C[C@H](CO)N1C[C@H](C)[C@H](CN(C)C(=O)Nc2cccc3ccccc23)Oc2c(NC(=O)Nc3ccc(C(F)(F)F)cc3)cccc2C1=O", "growth inhibition call": "inactive"}
{"smiles": "NC[C@H]1O[C@H](O[C@H]2[C@H](O)[C@@H](O[C@H]3O[C@H](CO)[C@@H](O)[C@H](N)[C@H]3O)[C@H](N)C[C@@H]2N)[C@H](N)C[C@@H]1O", "growth inhibition call": "active"}
{"smiles": "CC1CC2C(C(O)CC3(C)C2CCC3(O)C(=O)COC(=O)CCC(=O)[O-])C2(C)C=CC(=O)C=C12.[Na+]", "note": "(centres undefined)", "growth inhibition call": "inactive"}
{"smiles": "CO[C@@H]1CN(C)C(=O)c2ccc(NC(=O)Nc3cccc(F)c3)cc2OC[C@H](C)N(C(=O)Nc2c(C)noc2C)C[C@H]1C", "growth inhibition call": "inactive"}
{"smiles": "Cc1ccc(S(=O)(=O)Nc2ccc3c(c2)C(=O)N([C@@H](C)CO)C[C@H](C)[C@@H](CN(C)Cc2ccc(C(F)(F)F)cc2)OCCCC[C@H](C)O3)cc1", "growth inhibition call": "inactive"}
{"smiles": "Cc1ccc(CNS(=O)(=O)N(C)C)cc1", "growth inhibition call": "inactive"}
{"smiles": "C[C@H](CO)N1C[C@H](C)[C@@H](CN(C)C(=O)C2CCCCC2)OCCCC[C@H](C)Oc2ccc(NC(=O)Nc3ccc(C(F)(F)F)cc3)cc2C1=O", "growth inhibition call": "inactive"}
{"smiles": "Clc1ccc(C(Cn2ccnc2)OCc2c(Cl)cccc2Cl)c(Cl)c1.O=[N+]([O-])O", "note": "(centres undefined)", "growth inhibition call": "inactive"}
{"smiles": "Cc1ccc(S(=O)(=O)Nc2ccc3c(c2)C(=O)N(C)[C@H]2CC[C@@H](CC(=O)NCCc4ccncc4)O[C@H]2CO3)cc1", "growth inhibition call": "inactive"}
{"smiles": "C[C@@H]1CN([C@H](C)CO)C(=O)c2cc(NC(=O)Nc3ccc(C(F)(F)F)cc3)ccc2O[C@@H]1CN(C)Cc1ccc(C(F)(F)F)cc1", "growth inhibition call": "inactive"}
{"smiles": "CC(C)(ON=C(C(=O)NC1C(=O)N2C(C(=O)[O-])=C(C[n+]3ccccc3)CSC12)c1csc(N)n1)C(=O)O", "note": "(centres undefined)", "growth inhibition call": "inactive"}
{"smiles": "COc1ccc(S(=O)(=O)N(C)C[C@H]2Oc3ccc(NC(=O)C4CC4)cc3C(=O)N([C@@H](C)CO)C[C@@H]2C)cc1", "growth inhibition call": "inactive"}
{"smiles": "C[C@@H]1CCCCO[C@@H](CN(C)Cc2ccncc2)[C@H](C)CN([C@H](C)CO)C(=O)c2cc(NC(=O)CCC(F)(F)F)ccc2O1", "growth inhibition call": "inactive"}
{"smiles": "COc1cccc(NC(=O)C[C@@H]2CC[C@@H]3[C@H](COc4ccc(NC(=O)C5CCOCC5)cc4C(=O)N3C)O2)c1", "growth inhibition call": "inactive"}
{"smiles": "CC(=O)Oc1cccc(C)c1", "note": "[meta-CRESYL ACETATE]", "growth inhibition call": "inactive"}
{"smiles": "C[C@H]1CN([C@@H](C)CO)C(=O)Cc2cc(NC(=O)Nc3cccc4ccccc34)ccc2O[C@H]1CN(C)Cc1ccc(Oc2ccccc2)cc1", "growth inhibition call": "inactive"}
{"smiles": "CC(C)NC(=O)N[C@@H]1C=C[C@H](CC(=O)O)O[C@H]1CO", "growth inhibition call": "inactive"}
{"smiles": "COc1ccc2c3c([nH]c2c1)[C@@H](CO)N(C[C@]13CCN(CC1)Cc1ccc(cc1)F)C(=O)Nc1ccc(cc1)F", "growth inhibition call": "active"}
{"smiles": "CCN1CCN(C(=O)NC(C(=O)NC2C(=O)N3C(C(=O)O)=C(CSc4nnnn4C)CSC23)c2ccc(O)cc2)C(=O)C1=O", "note": "(centres undefined)", "growth inhibition call": "active"}
{"smiles": "C[C@H](CO)N1C[C@H](C)[C@H](CN(C)Cc2ccc(Cl)c(Cl)c2)Oc2ccc(NC(=O)Cn3cnnn3)cc2CC1=O", "growth inhibition call": "inactive"}
{"smiles": "COc1ccc2c3c([nH]c2c1)[C@@H](CO)N(C[C@]13CN(CC2CCCCC2)C1)C(=O)Nc1cccc(c1)F", "growth inhibition call": "inactive"}
{"smiles": "CN1C(=O)c2cc(NC(=O)C3CCOCC3)ccc2OC[C@H]2O[C@@H](CC(=O)NCc3ccccc3F)CC[C@H]21", "growth inhibition call": "inactive"}
{"smiles": "COc1cc(C)c(C(=O)Oc2cc(C)c(C(=O)O)c(O)c2)c(O)c1", "growth inhibition call": "inactive"}
{"smiles": "Cc1c(N)nc([C@H](CC(N)=O)NC[C@H](N)C(N)=O)nc1C(=O)N[C@H](C(=O)N[C@H](C)[C@@H](O)[C@H](C)C(=O)N[C@H](C(=O)NCCc1nc(-c2nc(C(=O)NCCCNCCCCN)cs2)cs1)[C@@H](C)O)[C@@H](O[C@@H]1O[C@@H](CO)[C@@H](O)[C@H](O)[C@@H]1O[C@@H]1O[C@H](CO)[C@@H](O)[C@H](OC(N)=O)[C@@H]1O)c1c[nH]cn1", "growth inhibition call": "active"}
{"smiles": "COC1C=COC2(C)Oc3c(C)c(O)c4c(O)c(c5c(nc6cc(C)ccn65)c4c3C2=O)NC(=O)C(C)=CC=CC(C)C(O)C(C)C(O)C(C)C(OC(C)=O)C1C", "note": "(centres undefined)", "growth inhibition call": "active"}
{"smiles": "COc1cc(CN2CCC(C(=O)N[C@@H](c3ccc(-c4ccccc4)cc3)c3cnccn3)CC2)cc(OC)c1", "growth inhibition call": "inactive"}
{"smiles": "C=CCNC(=O)[C@H]1[C@@H]2C(=O)O[C@@H](c3ccccc3)[C@@H](c3ccccc3)N2[C@@H](c2ccc(O)cc2)[C@]12C(=O)Nc1ccc(C#CC3=CCCCC3)cc12", "growth inhibition call": "inactive"}
{"smiles": "C[C@@H]1CN([C@@H](C)CO)C(=O)c2ccccc2-c2ccccc2CO[C@H]1CN(C)Cc1ccccc1C(F)(F)F", "growth inhibition call": "active"}
{"smiles": "O=C(C[C@H]1CC[C@H]2[C@@H](COC[C@H](O)CN2C(=O)Nc2ccc(C(F)(F)F)cc2)O1)NCc1ccncn1", "growth inhibition call": "inactive"}
{"smiles": "C[C@@H]1CN([C@H](C)CO)C(=O)c2cc(NC(=O)Nc3ccc4c(c3)OCO4)ccc2O[C@@H](C)CCCCO[C@H]1CN(C)Cc1ccc(C(=O)O)cc1", "growth inhibition call": "inactive"}
{"smiles": "OC[C@H]1COc2ccccc2O1", "growth inhibition call": "inactive"}
{"smiles": "C[C@@H]1CN([C@H](C)CO)C(=O)c2cc(NC(=O)Nc3ccc(C(F)(F)F)cc3)ccc2O[C@@H](C)CCCCO[C@H]1CN(C)C(=O)C1CCCCC1", "growth inhibition call": "inactive"}
{"smiles": "COc1ccc(NC(=O)N(C)C[C@H]2Oc3c(NC(=O)c4cc(C)nn4C)cccc3C(=O)N([C@H](C)CO)C[C@H]2C)cc1", "growth inhibition call": "inactive"}
{"smiles": "C[N+](C)(CCOc1ccccc1)Cc1ccccc1.O=C(O)c1cc2ccccc2c(Br)c1O", "growth inhibition call": "inactive"}
{"smiles": "C[C@@H]1CN([C@H](C)CO)C(=O)c2cccc(NS(=O)(=O)c3ccc(F)cc3)c2O[C@H]1CN(C)S(=O)(=O)c1cccs1", "growth inhibition call": "inactive"}
{"smiles": "CCC(C)CCCCC(=O)NC(CCN)C(=O)NC(C(=O)NC(CCN)C(=O)NC1CCNC(=O)C(C(C)O)NC(=O)C(CCN)NC(=O)C(CCN)NC(=O)C(CC(C)C)NC(=O)C(Cc2ccccc2)NC(=O)C(CCN)NC1=O)C(C)O.O=S(=O)(O)O", "note": "(centres undefined)", "growth inhibition call": "active"}
{"smiles": "CN(CC(=O)O)S(=O)(=O)c1ccc(F)cc1", "growth inhibition call": "inactive"}
{"smiles": "CN1C[C@H](C(N)=O)CC1=O", "growth inhibition call": "inactive"}
{"smiles": "Cc1ccc(OCc2ccc(Cl)cc2)c(C(C)(C)C)c1", "growth inhibition call": "inactive"}
{"smiles": "COC(=O)[C@@H]1N2C(=O)[C@@H](N3C[C@](C)(OC)O[C@@H](Cc4ccccc4)[C@H]3/C=C/C3CC3)[C@H]2SC1(C)C", "growth inhibition call": "inactive"}
{"smiles": "O=C(Nc1cc(Cl)ccc1Cl)c1cc(Cl)ccc1NS(=O)(=O)c1ccc(Cl)c([N+](=O)[O-])c1", "growth inhibition call": "active"}
{"smiles": "C=C1C[C@]23CC[C@@H]4[C@@](C)(CCC[C@@]4(C)C(=O)O)[C@H]2CC[C@H]1C3", "growth inhibition call": "active"}
{"smiles": "C[C@@H]1CCCCO[C@H](CN(C)C(=O)Nc2ccc(C(F)(F)F)cc2)[C@H](C)CN([C@@H](C)CO)C(=O)c2cc(NS(=O)(=O)c3cn(C)cn3)ccc2O1", "growth inhibition call": "inactive"}
{"smiles": "C[C@@H]1CN([C@H](C)CO)C(=O)c2cccc(NC(=O)c3cnccn3)c2O[C@H]1CN(C)Cc1ccc2c(c1)OCO2", "growth inhibition call": "inactive"}
{"smiles": "Cc1ncc[nH]1", "growth inhibition call": "inactive"}
{"smiles": "O=C(N[C@H]1CC[C@@H](CC(=O)N2CCOCC2)O[C@H]1CO)c1ccc2c(c1)OCO2", "growth inhibition call": "inactive"}
{"smiles": "Cn1cnc(CCNC(=O)C[C@@H]2CC[C@H]3[C@@H](COC[C@H](O)CN3C(=O)Nc3ccc(C(F)(F)F)cc3)O2)c1", "growth inhibition call": "inactive"}
{"smiles": "Cn1cnc(S(=O)(=O)N2C[C@@H](O)COC[C@H]3O[C@@H](CC(=O)NCc4ccc(F)cc4)CC[C@@H]32)c1", "growth inhibition call": "inactive"}
{"smiles": "CC(C)NC(=O)Nc1ccc2c(c1)C(=O)N([C@H](C)CO)C[C@@H](C)[C@H](CN(C)C(=O)C1CCCCC1)OCCCC[C@H](C)O2", "growth inhibition call": "inactive"}
{"smiles": "CSc1cccc2sc(Nc3ccc(Cl)cc3)nc12", "growth inhibition call": "active"}
